# Assay results reported in PubChem BioAssay (NCATS).
# Records with an inconclusive call do not appear. A call without a number means that no potency is given here. Activity calls are given as the source filed them. The call rests on the fitted dose curve; in most records, active means well fitted curve in the direction sought with a large enough effect; inconclusive means small, poorly fitted or top-dose-only effect, or another doubt; inactive means no such curve, though single readings can be large; an effect the other way counts as inactive or inconclusive.
# Experiments:
# [1] = molecular target: Aldehyde dehydrogenase, mitochondrial (Homo sapiens) (UniProt P05091); assay: qHTS for Inhibitors of the Aldehyde Dehydrogenase Family (ALDH2) Primary screen (AID 2061308); further: nearly all actives have a fitted effect of over 55% in size
# [2] = molecular target: Retinaldehyde dehydrogenase 3 (Homo sapiens) (UniProt P47895); assay: qHTS for Inhibitors of the Aldehyde Dehydrogenase Family (ALDH1A3) Primary screen (AID 2061315)
Compound,Potency [1],Potency [2]
Nc1ccccc1CNc1ccc(S(=O)(=O)Nc2nccs2)cc1,inactive,inactive
CCCn1c(C)nc2c(NCCN(CC)CC)nc(C)nc21,inactive,inactive
CCN(CC)CCCC(C)n1c(-c2ccccc2)nc2c(NCCO)nc(C)nc21 (stereo unspecified),inactive,inactive
COc1cc(O)c(C(CC(=O)N2CCCC(c3nc4ccccc4o3)C2)c2ccc3c(c2)OCO3)c(OC)c1 (stereo unspecified),inactive,inactive
COC1=CC(=O)C[C@@H](C)[C@@]12Oc1c(Cl)c(OC)cc(OC)c1C2=O,inactive,inactive
O=S(=O)(c1c(F)cccc1F)C1CCN(S(=O)(=O)c2ccc3c(c2)OCCO3)CC1,inactive,inactive
Cc1cc(C)nc(NC(=S)N2CCN(c3ccncc3)CC2)c1,inactive,inactive
COc1ccc(Br)cc1S(=O)(=O)N1CCN(S(=O)(=O)c2ccc3c(c2)OCCO3)CC1,inactive,inactive
COc1ccc(C2=Nn3c(nnc3-c3ccccc3F)SC2)cc1OCC1CC1,inactive,inactive
COc1ccc(-c2cnc(-c3cccc4c3-c3ccccc3C4=O)o2)cc1,inactive,inactive
COc1ccc(C(=O)Nc2ccc(-c3nc4ccccc4[nH]3)cc2)cc1Br,inactive,inactive
O=C(OCC#CCSc1nnc(-c2cccc3ccccc23)o1)c1sc(Cl)c(Cl)c1Cl,inactive,inactive
CC(C)c1cc(C(=O)N2CC[C@H](NC(=O)C3CC3)C2)n[nH]1,inactive,inactive
COc1ccc(S(=O)(=O)Nc2ccc(C)c(C)c2)cc1,inactive,inactive
Cc1ccc(NS(=O)(=O)c2ccc3c(c2)oc(=O)n3C)cc1C,inactive,inactive
CC(C)CCCCC(=O)N[C@@H](CO)C(=O)N[C@@H](CC(C)C)C(=O)[C@@]1(CO)CO1,inactive,inactive
Cc1cc2c(s1)c1cnn(Cc3ccc(F)c(F)c3F)c(=O)c1n2C,inactive,inactive
Cc1ccnc(NC(=S)N2CC[C@@H](Nc3cccc(C(F)(F)F)c3)C2)c1,inactive,inactive
Cn1ccc2cc(-c3ccc4ncnc(NCc5ccc6c(c5)OCO6)c4c3)ccc21,inactive,inactive
COc1cc(O)c(C(CC(=O)N2CC(C)NC(C)C2)c2ccc3c(c2)OCO3)c(OC)c1 (stereo unspecified),inactive,inactive
Cc1ccc(OCCn2c(CCNC(=O)c3cccc4[nH]ccc34)nc3ccccc32)cc1,inactive,inactive
O=C(NCCCn1ccnc1)c1nn2c(C(F)(F)F)cc(-c3ccc(Br)cc3)nc2c1Cl,inactive,inactive
O=C1CCc2cc(S(=O)(=O)Nc3ccc(Cl)c(Cl)c3)ccc2N1,inactive,inactive

Compound,Potency [1],Potency [2]
Cc1ccc(OCCn2c(CCNC(=O)Cc3cc(F)ccc3F)nc3ccccc32)cc1,inactive,inactive
O=S(=O)(Nc1nccs1)c1ccc(NCc2ccc(Cl)cc2O)cc1,inactive,inactive
Clc1ccccc1-c1ccc2ncnc(NCc3cccs3)c2c1,inactive,inactive
COc1ccccc1-c1nnc2n1N=C(c1c(OC)cccc1OC)CS2,inactive,inactive
O=S(=O)(Nc1nc(-c2ccccc2C(F)(F)F)nc2ccccc12)c1ccc(Br)cc1,inactive,inactive
CCC1(CC)CCN(C(=O)CC(c2ccc3c(c2)OCO3)c2c(O)cc(OC)cc2OC)C1 (stereo unspecified),inactive,inactive
CC1=C(C(=O)Nc2ccccc2C)C(c2ccccc2Br)N=C(Nc2nc3ccccc3o2)N1 (stereo unspecified),inactive,inactive
Cn1nnnc1Sc1ncnc2scc(-c3ccccc3[N+](=O)[O-])c12,inactive,inactive
CN(CC1CCCO1)c1ncnc2ccc(-c3ccc4c(c3)OCO4)cc12 (stereo unspecified),inactive,inactive
COc1ccc(C)cc1NC(=O)C(OC(=O)CNC(=O)c1ccccc1)c1ccccc1 (stereo unspecified),inactive,inactive
COc1cccc(CNc2ccc(S(=O)(=O)Nc3ccc(-c4ccccc4)cc3)cc2)c1O,inactive,inactive
Cc1cnc(-c2ccccc2OC(C)C)nc1NCc1ccc(-n2ccnn2)cc1,inactive,inactive
N#Cc1ccc(Nc2ncc(-c3cccc4ccccc34)o2)cc1,inactive,inactive
O=[S+]([O-])(c1c(F)cccc1F)N1CCN([S+](=O)([O-])c2csc3ccccc23)CC1,inactive,inactive
CCC(C)C(=O)OC1C(C)C2(O)C(C=C(CO)CC3(O)C(=O)C(C)=CC32)C2C(C)(C)C12OC(=O)C(C)C (stereo unspecified),inactive,inactive
O=C(NCCCc1cnc[nH]1)NCCCN(Cc1ccc(Cl)c(Cl)c1)c1ccc(Br)cn1,inactive,inactive
CC(C)(C)OC(=O)Cc1nnc(-c2nc3ccccc3[nH]2)o1,inactive,inactive
NC(=O)c1ccnc2c(O)cccc12,inactive,inactive
CCOC(=O)C1CCN(C(=O)C2(NC(=O)Nc3ccccc3Cl)CCC2)CC1,inactive,inactive
O=c1c2ccccc2nc2sc(Nc3ccc(F)cc3)nn12,inactive,inactive
COC1CC(O[C@H]2CC[C@]3(C)C4CC[C@@]5(C)C(=O)[C@]4(CC[C@@H]3C2)CC[C@@H]5C2=CC(=O)OC2)OC(C)C1OC1OC(COC2OC(CO)C(O)C(O)C2O)C(O)C(O)C1O (stereo partly specified),inactive,inactive
CC(C)(C)OC(=O)NCc1nnc(-c2cc3ccccc3[nH]2)o1,inactive,inactive
O=S1(=O)N=C(Sc2cc(C(F)(F)F)cc(C(F)(F)F)c2)c2ccccc21,inactive,inactive

Compound,Potency [1],Potency [2]
CC(=O)c1ccc(N2CCN(S(=O)(=O)c3ccc4c(c3)CC(C)N4C(C)=O)CC2)cc1 (stereo unspecified),inactive,inactive
Cc1ccc(OCCCn2c(CCNC(=O)C3CCCCC3)nc3ccccc32)cc1,inactive,inactive
FC(F)(F)c1cccc(N2CCN(C(=S)Nc3cccnc3)CC2)c1,inactive,inactive
CN(C(=O)c1cccs1)c1cccnc1,inactive,inactive
O=[N+]([O-])c1cccc(S(=O)(=O)N2CCN(S(=O)(=O)c3ccc4c(c3)OCCO4)CC2)c1,inactive,inactive
Cc1nc(NCCO)c2nc(-c3ccccc3)n(CCCN(C)C)c2n1,inactive,inactive
COc1ccc2nc(-c3ccc(N(C)C)cc3)sc2c1,inactive,inactive
O=[S+]([O-])(/C=C/c1nc(Nc2cc(F)cc(F)c2)c2ncn(CC(F)F)c2n1)c1ccccc1,inactive,inactive
N#Cc1cccc(-c2csc(N3CCC(C(N)=O)CC3)n2)c1,inactive,inactive
Cc1nnc(-c2cnn(C)c2N)o1,inactive,inactive
N#Cc1nc(Nc2cc(F)cc(F)c2)c2ncn(CCCN3CCCC3)c2n1,inactive,inactive
COc1ccccc1-c1nc(NCc2ccc(-c3cccnc3)cc2)c2ccccc2n1,inactive,inactive
Cc1ccc(S(=O)(=O)Nc2cnccc2C(=O)Nc2nc(-c3cccc(Cl)c3)cs2)cc1,inactive,inactive
CCc1ccc(NC(=O)c2[nH]c(C)c(C(C)=O)c2C)cc1S(=O)(=O)Nc1ccc(C#N)cc1,inactive,inactive
O=S(=O)(c1ccccc1)N1CCN(c2nccc(-c3cccs3)n2)CC1,inactive,inactive
O=C(O)c1ccc(O)c2ncc(NC3CCNCC3)cc12,inactive,inactive
Cc1ccc(NS(=O)(=O)c2ccc3c(c2)n(C)c(=O)n3C)cc1C,inactive,inactive
CC(C)(C)CNc1ncnc2ccc(-c3ccc(CO)o3)cc12,inactive,inactive
CCCCNc1nc(C)nc2c1nc(-c1ccccc1)n2CCCN(CC)CC,inactive,inactive
Nc1cccc([S+](=O)([O-])N2CCCN([S+](=O)([O-])c3cccc(N)c3)CC2)c1,inactive,inactive
Fc1cc(Nc2nc(-c3ccncc3)nc3ccccc23)ccc1-c1ccc2[nH]ncc2c1,inactive,inactive
O=C(O)c1ccc(O)c2ncc(N3CCCN(CCCc4ccncc4)CC3)cc12,inactive,inactive
